Hit rate of the full screen: of about 48,000 compounds, about 13,000 (27%) showed an effect of 50% or more. This is one part of the list.
system: Wolbachia pipientis; test: Anti-Wolbachia Cell-Based Screen; type: functional; set-up: scale not given: in the data most compounds retested in dose-response had high values; details: 5 µM

Point of comparison: `CCCN(CCOC)C(=O)c1cc(Cn2c(C)nc3ccccc32)[nH]n1`, “Percent Effect” value 142.8%. Against it:
- COc1ccc2nc(C3CC3)cc(C(=O)NCc3noc(C)n3)c2c1 — lower, 1.07%
- COCCNC(=O)c1cc(C2CC2)nc2onc(C3CCNC3)c12 (configuration not stated) — lower, 98.56%
- CC(C)Nc1nc2c(cc1C(=O)NCC1CC1)CCNCC2.O=C(O)C(F)(F)F.O=C(O)C(F)(F)F — lower, -11.9%
- COc1ccc2nc(C3CC3)cc(C(=O)NCCc3nnc[nH]3)c2c1 — lower, -12.63%
- Cc1c(Br)cccc1C(=O)NCC1CCCNC1.Cl (configuration not stated) — lower, 0.4435%
- O=C(NCC1CC1)c1cc(C2CC2)nc2onc(C3CCCNC3)c12 (configuration not stated) — lower, 103.5%
- O=c1[nH]c(C2CCOC2)nc2ccc(Br)cc12 (configuration not stated) — lower, -44.09%
- CCCc1noc(CNc2cc(C[S+](C)[O-])ccc2Cl)n1 (configuration not stated) — lower, -7.446%
- c1cnn(CCNCc2csc(-c3ccc4c(c3)OCO4)n2)c1 — lower, -13.49%
- COC(=O)CNC(=O)C(C(C)C)n1cnc2cc(F)c(F)cc21 (configuration not stated) — lower, -6.926%
- CCn1cnnc1CNC(=O)N1CCN(c2nc(C)c(C)s2)CC1 — lower, 1.256%
- CCn1cnnc1CNC(=O)N1CCN(CC(C)C)CC1 — higher, 151.2%
- CCn1cnnc1CNC(=O)NCC(C(C)C)N1CCC(C)CC1 (configuration not stated) — lower, -9.877%
- CCn1cnnc1CNC(=O)N1CCN(c2cccs2)CC1 — lower, 0.168%
- CCn1cnnc1CNC(=O)N1CCN(c2nccs2)CC1 — lower, 84.21%
- CCn1cnnc1CNC(=O)N1CCN(C(C)C)CC1 — lower, 131.3%
- CCn1cnnc1CNC(=O)N1CCN(Cc2ccsc2)CC1 — lower, 120.4%
- CCC1CN(Cc2nnc(C(C)C)o2)CCC(=O)N1Cc1ccccc1 (configuration not stated) — lower, -5.543%
- CC(C)N(C)C(=O)C1CCC(=O)N(CCc2cccc(F)c2)C1 (configuration not stated) — lower, -15.9%
- CN(Cc1ccco1)C(=O)NCc1ccnc(SC(C)(C)C)c1 — lower, 12.7%
- CN1CCOC(C(=O)N2CCOC3(CCCC3)C2)C1 (configuration not stated) — lower, 0.3314%
- CCn1cnnc1CNC(=O)N1CCOC(c2ccc(F)cc2)C1 (configuration not stated) — lower, -19.34%
- CCc1nncn1CCNC(=O)N1CCN(Cc2ccccc2)CC1 — lower, 122%
- CCn1cnnc1CNC(=O)N1CCOCC1 — lower, -3.836%
- CC(NC(=O)N1CCN(CCc2ccccc2)CC1)c1nncn1C (configuration not stated) — lower, -0.7448%
- CCn1cnnc1CNC(=O)N1CCN(CCc2ccccc2)CC1 — lower, 119.3%
- CCn1cnnc1CNC(=O)N1CCCN(C(C)=O)CC1 — lower, -5.792%
- CCn1cnnc1CNC(=O)N1CCCCCC1 — lower, 138.5%
- CCn1cnnc1CNC(=O)N1CCN(Cc2ccccc2)CC1 — lower, 4.693%
- CCn1cnnc1CNC(=O)N1CCN(Cc2ccco2)CC1 — higher, 145.2%
- CCn1cnnc1CNC(=O)N1CCC(Cc2cccnc2)CC1 — lower, 3.678%
- Cc1cc(CNC(=O)N2CCCN(Cc3ccccc3)CC2)no1 — lower, 3.243%
- CC(C)Oc1cccc(C(=O)C2CCCN(C(=O)c3ccoc3)C2)c1 (configuration not stated) — lower, 9.263%
- CCSCc1cccc(NC(=O)N(C)Cc2ncnn2C)c1 — lower, -22.36%
- COc1ccc(NC(C)C(=O)N2CCCC2)cn1 (configuration not stated) — lower, 2.582%
- CCn1cnnc1CNC(=O)N1CCC(OCc2ccccc2)CC1 — lower, 128.6%
- CCN(CC)C1CCN(C(=O)NCc2nncn2CC)CC1 — lower, 7.856%
- CCn1cnnc1CNC(=O)N1CCC(C(=O)NC)CC1 — lower, -5.598%
- O=C(NCC(O)c1cccc(O)c1)C1CCN(C2CCCCC2)CC1 (configuration not stated) — lower, -14.15%
- Cc1nc[nH]c1-c1c(-c2ccccc2)ncn1C1CCNC1 (configuration not stated) — lower, 7.819%
- O=C([C@H]1CC[C@@H]2[C@@H](CCN2c2ncccn2)O1)N1CCCCO1 — lower, 84.25%
- Cc1ccc(N2CC[C@H]3O[C@H](C(=O)N4CCCCO4)CC[C@H]32)nn1.O=C(O)C(F)(F)F — lower, 105.7%
- O=C([C@@H]1CC[C@@H]2[C@@H](CCN2c2ncccn2)O1)N1CCCO1 — lower, 3.223%
- O=C(O)C(F)(F)F.O=C([C@H]1CC[C@@H]2[C@@H](CCN2Cc2ccc(F)cc2)O1)N1CCCO1 — lower, -3.999%
- Cc1ccc(N2CC[C@H]3O[C@@H](C(=O)N4CCCCO4)CC[C@H]32)nn1.O=C(O)C(F)(F)F — lower, 113.9%
- O=C(O)C(F)(F)F.O=C([C@@H]1CC[C@@H]2[C@@H](CCN2c2ccncn2)O1)N1CCCCO1 — lower, 117.6%
- CN1CCN(C(=O)[C@@H]2CC[C@@H]3[C@@H](CCN3c3ncccn3)O2)CC1.O=C(O)C(F)(F)F.O=C(O)C(F)(F)F — lower, -4.531%
- O=C(O)C(F)(F)F.O=C([C@@H]1COC[C@H]2CN(c3ccncn3)C[C@H]21)N1CCCCO1 — lower, -6.047%
- COC(=O)N(C)CCCC(=O)Nc1[nH]nc(-c2ccncc2)c1C — lower, -7.715%
- O=C1CC[C@H]2CN(C3CCOCC3)CC[C@H]2N1CCC1=CCCCC1 — lower, 14.62%
- Cc1ccc(N2CC[C@H]3O[C@@H](C(=O)NCc4ccco4)CC[C@H]32)nn1.O=C(O)C(F)(F)F — lower, 17.63%
- Cc1ccc(N2CC[C@H]3O[C@@H](C(=O)N4CCCO4)CC[C@H]32)nn1.O=C(O)C(F)(F)F — lower, 88.3%
- Cc1ccc(CN2CC[C@H]3O[C@@H](C(=O)N4CCCO4)CC[C@H]32)s1.O=C(O)C(F)(F)F — lower, -7.276%
- CSCCc1ccc(NC(=O)NC(C)Cn2cncn2)cc1 (configuration not stated) — lower, -13.08%
- C[C@@H]1CN(C(=O)c2ccc(C#N)nc2)CC[C@@]1(O)C1CCOCC1 — lower, -17.54%
- C[C@@H]1CN(C(=O)c2cnc(C3CC3)nc2)CC[C@@]1(O)C1CCOCC1 — lower, -14.06%
- C[C@@H]1CN(c2ccc(C#N)cn2)CC[C@@]1(O)C1CCOCC1 — lower, 124%
- C[C@@H]1CN(C(=O)c2c[nH]c(=O)c(Cl)c2)CC[C@@]1(O)C1CCOCC1 — lower, 3.711%
- C[C@@H]1CN(c2cccnn2)CC[C@@]1(O)C1CCOCC1 — lower, 104.1%
- C[C@@H]1CN(c2ccc(Cl)cn2)CC[C@@]1(O)C1CCOCC1 — lower, 111.4%
- CNc1ccnc(N2CC[C@@](O)(C3CCOCC3)[C@H](C)C2)n1 — lower, 0.6002%
- CN(Cc1ccsc1)C(=O)C1CCC(=O)N(Cc2ccccn2)C1 (configuration not stated) — lower, 0.2635%
- O=C(Nc1ccc(F)cc1)C1CNCCN1C(=O)CSc1ccncc1 (configuration not stated) — lower, -2.751%
- CN1CC(Nc2ccc(Br)cc2C#N)CCC1=O (configuration not stated) — lower, -7.586%
- CN(Cc1n[nH]c(=O)n1Cc1cccs1)S(C)(=O)=O — lower, 2.826%
- COc1ccc(CNC[C@H]2COCc3nc4cc(F)ccc4n32)cc1 — lower, -1.545%
- Cc1cc(C)c2c(c1)C(NCc1nnc3n1CCC3)CCCO2 (configuration not stated) — lower, -14.27%
- CC(C)c1nnc(CN(C)C(c2ccccc2)c2ccc(F)cc2)o1 (configuration not stated) — lower, 6.032%
- O=C(NCc1ccc(CN2CCCC2)cc1)NC1(CO)CCCC1 — lower, -3.44%
- Cn1ccc(C(=O)NCc2cccc(Cn3ccnc3)c2)cc1=O — lower, 0.02977%
- Cn1ccc(C(=O)NCc2ccc(CN3CCCCC3)cc2)cc1=O — lower, 90.87%
- Cn1ccc(C(=O)NCc2ccc(Cn3ccnc3)cc2)cc1=O — lower, -4.475%
- Cn1ccc(C(=O)NCc2ccc(CN3CCCC3)cc2)cc1=O — lower, 100.9%
- Cc1nccn1Cc1cccc(CNC(=O)c2ccn(C)c(=O)c2)c1 — lower, 4.832%
- Cn1ccc(C(=O)NCc2ccc(N3CCCC3)nc2)cc1=O — lower, -7.824%
- CC1CCN(Cc2ccc(CNC(=O)c3ccn(C)c(=O)c3)cc2)CC1 — lower, 110.1%
- CC1CN(c2ccc(CNC(=O)c3ccn(C)c(=O)c3)cn2)CCO1 (configuration not stated) — lower, -2.154%
- Cc1c(C)n(CC(O)CN2CCOCC2)c2c(Cl)cccc12.Cl (configuration not stated) — lower, 0.7413%
- Cc1csc(C(C)(C)NCC(=O)N2CCCC(C(F)(F)F)C2)n1 (configuration not stated) — lower, -11.49%
- COc1ccc(N(C(=O)c2ccccn2)C(C)C)cc1F — lower, 1.663%
- CCc1ccc(CN2CCN(c3ncc(Cl)cn3)CC2)nc1 — lower, -9.614%
- CCCN(CC)C(=O)c1nc2c(n1C)CCN(Cc1ccccc1)C2 — lower, -8.908%
- NC(=O)CNC(=O)c1cc(Cn2cnc3ccccc32)[nH]n1 — lower, -4.781%
- CCCN(CC)C(=O)c1cc(Cn2c(C)nc3ccccc32)[nH]n1 — higher, 146%
- COCCN(C(=O)c1cc(-c2ccc(C)s2)[nH]n1)C1CC1 — lower, 0.109%
- CCN(CCO)C(=O)c1cc(Cn2c(C)nc3ccccc32)[nH]n1 — higher, 148%
- CC(CNC(=O)c1cc(Cn2cnc3ccccc32)[nH]n1)N1CCCC1 (configuration not stated) — lower, 2.077%
- COCCN(CCOC)C(=O)c1ccn(-c2ccc3ccccn23)n1 — lower, 3.271%
- CC(=O)N[C@H]1CCN(C(=O)c2cc(Cn3cnc4ccccc43)[nH]n2)C1 — lower, -30.35%
- COc1ccc(OC)c(CNC2CCCN(c3cccnn3)C2)c1 (configuration not stated) — lower, -14.68%
- Cc1ccoc1C(=O)N1CCNCC1C(=O)NCc1ccncc1 (configuration not stated) — lower, -11.73%
- Cc1cc2n(n1)CC(CNCCc1cnn(C)c1)CN2 (configuration not stated) — lower, -15.02%
- O=C(NCCCC(=O)N1Cc2ccccc2C1)NCc1nccs1 — lower, -8.527%
- CC(=O)N1CCN(C(=O)CNc2ccc3ncsc3c2)CC1 — lower, -9.479%
- CCCc1nc(N(C)CCc2noc(C(C)C)n2)c2cnn(C)c2n1 — lower, 13.53%
- CCc1nnc2n1CCN(C(=O)C(C)COCc1ccccc1)C2 (configuration not stated) — lower, 5.124%

From ChEMBL document CHEMBL3988442, “University of Dundee, Small-Polar-MMV Screening Library” (2021)
